This passage reports relative cell viability results from the supplement of paper PMC4100887.

Structures can show the parent of a compound that is named as a salt. ± gives the standard deviation of the averaged measurements.

In one experiment the test system is IMR-90. In words: relative cell viability (ATPlite) vs untreated control (fraction); higher = less toxic. To be noted: 1 µM; 72 h. A general note: Cellular ATP, detected with luciferase, serves as a proxy for viable cell number.
For experiment [1], the system named is K562. The description is as above. Particulars: 1 µM; 72 h.
Experiment [2] relates to K562. In words: relative cell viability (ATPlite) vs untreated control, with imatinib (fraction); higher = less toxic. Particulars: 1 µM; 72 h; imatinib 0.125 µM.

For `Brc1c(Br)c(Br)c2n[nH]nc2c1Br` [Casein Kinase II Inhibitor I], the relative cell viability in the experiment on IMR-90 turned out to be 1 ± 0.059; in the experiment on K562 [1] it was 0.952 ± 0.068; in the experiment on K562 [2], 0.833 ± 0.03.

Turning to `COc1ccc(OC)c2c(=S)c3ccccc3[nH]c12`, the relative cell viability with IMR-90 was found to be 0.981 ± 0.051; in the experiment with K562 [1], 0.927 ± 0.054; in the experiment on K562 [2], 0.795 ± 0.041.

In the case of `N#C/C(=C(/N)Sc1ccccc1N)c1cccc(C(O)c2ccncc2)c1` (stereo not given) [MEK Inhibitor I], the relative cell viability with IMR-90 stood at 1.02 ± 0.1; in the experiment on K562 [1], 0.732 ± 0.045; in the experiment on K562 [2] it was 0.581 ± 0.03.

On to `O=C(O)c1ccc2c3c1cccc3c(=O)n1c3ccccc3nc21`, for which the relative cell viability with IMR-90 was found to be 0.961 ± 0.12; in the experiment with K562 [1], 0.947 ± 0.051; with K562 [2], 0.811 ± 0.088.

Turning to `N#CC(c1ccnc(NCCc2cccnc2)n1)c1nc2ccccc2s1` (stereo not given) [JNK Inhibitor V], the relative cell viability with IMR-90 is 1.01 ± 0.077; with K562 [1], 0.851 ± 0.092; in the experiment on K562 [2] it was 0.703 ± 0.056.

As to `Nc1[nH]nc2nnc(-c3c(-c4ccccc4)nn4ccccc34)cc12`, the relative cell viability turned out to be 1.03 ± 0.046 in the experiment with IMR-90, 0.915 ± 0.036 with K562 [1] and 0.779 ± 0.048 in the experiment on K562 [2].

Turning to `Cn1nc2c3c(cccc31)C(=O)c1ccccc1-2` [JNK Inhibitor, Negative Control], the relative cell viability in the experiment with IMR-90 amounted to 1.02 ± 0.11; in the experiment with K562 [1], 0.869 ± 0.083; in the experiment on K562 [2], 0.733 ± 0.038.

Turning to `O=C(Nc1ccc(Cl)cc1)c1ccccc1NCc1ccncc1` [VEGF Receptor Tyrosine Kinase Inhibitor II], the relative cell viability is 0.987 ± 0.064 in the experiment on IMR-90, 0.852 ± 0.056 in the experiment with K562 [1] and 0.802 ± 0.036 in the experiment with K562 [2].

In the case of `O=C1C(Cl)=C(N2C(=O)CCC2=O)C(=O)c2ccccc21` [MEK Inhibitor II], the relative cell viability was 1.01 ± 0.11 with IMR-90, 0.802 ± 0.089 with K562 [1] and 0.653 ± 0.071 in the experiment with K562 [2].

In the case of `O=C(c1ccccc1)c1ccc(N2CCOCC2)cc1O` [DNA-PK Inhibitor V], the results for the relative cell viability in the experiment with IMR-90, with K562 [1] and with K562 [2] were 1.01 ± 0.094, 0.878 ± 0.066 and 0.756 ± 0.03, respectively.

Turning to `O=c1cc(N2CCNCC2)oc2c(-c3ccccc3)cccc12`, the relative cell viability in the experiment on IMR-90 came to 0.987 ± 0.049; in the experiment on K562 [1] it was 0.828 ± 0.11; in the experiment on K562 [2], 0.76 ± 0.034.

On to `Nc1ccc(-c2cccc3c(=O)cc(N4CCOCC4)oc23)cc1`, for which the relative cell viability was determined as 0.822 ± 0.13 in the experiment with IMR-90, 0.79 ± 0.094 with K562 [1] and 0.627 ± 0.056 in the experiment with K562 [2].

For the compound `CN1C(=O)C(c2c[nH]c3ccccc23)=C(c2c[nH]c3ccccc23)C1=O` [Bisindolylmaleimide V], the results for the relative cell viability in the experiment with IMR-90, in the experiment on K562 [1] and in the experiment with K562 [2] were 0.936 ± 0.091, 0.88 ± 0.053 and 0.77 ± 0.0092, respectively.

For `Cc1cncc2cccc(S(=O)(=O)N3CCCN(C(=O)CN)C[C@@H]3C)c12` [Rho Kinase Inhibitor IV], the relative cell viability is 1.05 ± 0.12 with IMR-90, 0.809 ± 0.065 in the experiment on K562 [1] and 0.669 ± 0.031 in the experiment with K562 [2].

`CN1C(=O)C(Cc2c[nH]c3ccccc23)NC1=S` (stereo not given) [Necrostatin-1]: the results for the relative cell viability in the experiment on IMR-90, with K562 [1] and with K562 [2] were 0.915 ± 0.058, 0.921 ± 0.1 and 0.785 ± 0.044, respectively.

Take `COc1cc2c(cc1OC)-c1[nH]nc(Nc3cccc(F)c3)c1C2` [PDGF Receptor Tyrosine Kinase Inhibitor IV]: the figures for the relative cell viability in the experiment on IMR-90, in the experiment on K562 [1] and in the experiment on K562 [2] were 0.43 ± 0.07, 0.0468 ± 0.0021 and 0.0404 ± 0.0032, respectively.

Consider `O=C(Nc1ccc(-c2cn[nH]c2)cc1)C1COc2ccccc2O1` (stereo not given) [Rho Kinase Inhibitor V], for which the relative cell viability is 1.09 ± 0.066 in the experiment with IMR-90, 0.824 ± 0.075 in the experiment on K562 [1] and 0.687 ± 0.028 in the experiment on K562 [2].

As to `N#Cc1cc([N+](=O)[O-])c2sc(C(N)=O)[n+]([O-])c2c1` [Polo-like Kinase Inhibitor II, BTO-1], the relative cell viability came to 1.01 ± 0.12 in the experiment on IMR-90, 0.88 ± 0.081 in the experiment on K562 [1] and 0.709 ± 0.056 in the experiment with K562 [2].

With `CCN(CC)CCNC(=O)c1c(C)[nH]c(/C=C2\C(=O)Nc3ccc(Cl)cc32)c1C`, the relative cell viability with IMR-90 is 0.92 ± 0.082; with K562 [1] it was 0.909 ± 0.062; with K562 [2] it was 0.799 ± 0.052.

For the compound `Fc1ccc(-c2nc3n(c2-c2ccncc2)CCS3)cc1`, the values for the relative cell viability in the experiment with IMR-90, in the experiment on K562 [1] and in the experiment with K562 [2] were 0.999 ± 0.12, 0.845 ± 0.071 and 0.737 ± 0.058, respectively.

For the compound `O=Nc1c(-c2c(O)[nH]c3cc(Br)ccc23)[nH]c2ccccc12` [GSK-3 Inhibitor IX], the figures for the relative cell viability in the experiment with IMR-90, in the experiment on K562 [1] and with K562 [2] were 0.935 ± 0.077, 0.779 ± 0.036 and 0.599 ± 0.044, respectively.

On to `COc1cc(Nc2ncc3ccn(-c4cccc(CCC#N)c4)c3n2)cc(OC)c1OC` [Keratinocyte Differentiation Inducer], for which the relative cell viability in the experiment with IMR-90 worked out at 1.02 ± 0.058; with K562 [1] it was 0.173 ± 0.21; in the experiment on K562 [2] it was 0.459 ± 0.35.

On to `O=C1NCCc2[nH]c(-c3ccnc(-c4cnc5ccccc5c4)c3)cc21` [MK-2 Inhibitor III], for which the results for the relative cell viability in the experiment with IMR-90, with K562 [1] and in the experiment on K562 [2] were 0.884 ± 0.11, 0.837 ± 0.085 and 0.709 ± 0.057, respectively.

In the case of `CC[C@H](CO)Nc1nc(NCc2ccccc2O)c2ncn(C(C)C)c2n1` [Olomoucine II], the values for the relative cell viability in the experiment on IMR-90, in the experiment on K562 [1] and with K562 [2] were 1.07 ± 0.073, 0.758 ± 0.02 and 0.715 ± 0.028, respectively.

Consider `O=C1C(=Cc2ccc(O)cc2)C2=Nc3ccccc3C2=C1C1=C2C(=Nc3ccccc32)C(=Cc2ccc(O)cc2)C1=O` [Scytonemin, Lyngbya sp.], for which the values for the relative cell viability with IMR-90, in the experiment with K562 [1] and in the experiment with K562 [2] were 0.834 ± 0.054, 0.986 ± 0.052 and 0.821 ± 0.089, respectively.

As to `NCCCn1cc(C2=C(c3c[nH]c4ccccc34)C(=O)NC2=O)c2ccccc21` [Bisindolylmaleimide III, Hydrochloride], the relative cell viability stood at 1.06 ± 0.088 in the experiment on IMR-90, 0.88 ± 0.058 in the experiment with K562 [1] and 0.776 ± 0.042 in the experiment with K562 [2].

`O=C(c1cc2cc(O)ccc2[nH]1)c1cc2cc(O)ccc2[nH]1` [Flt-3 Inhibitor II]: the relative cell viability worked out at 1.04 ± 0.085 in the experiment with IMR-90, 0.461 ± 0.026 in the experiment with K562 [1] and 0.418 ± 0.035 in the experiment with K562 [2].

Consider `Cc1nc2cc3nc(-c4cccs4)cnc3cc2n1C`, for which the relative cell viability stood at 0.894 ± 0.058 in the experiment on IMR-90, 0.343 ± 0.04 with K562 [1] and 0.288 ± 0.015 with K562 [2].

On to `Oc1cccc(-c2nc(N3CCOCC3)c3oc4ncccc4c3n2)c1`, for which the relative cell viability with IMR-90 was 0.958 ± 0.099; in the experiment with K562 [1] it was 0.741 ± 0.015; in the experiment on K562 [2], 0.513 ± 0.045.

`COc1ccc2c(c1)c(C1=C(c3c[nH]c4ccccc34)C(=O)NC1=O)cn2CCCN(C)C`: the results for the relative cell viability in the experiment with IMR-90, in the experiment with K562 [1] and with K562 [2] were 0.969 ± 0.082, 0.872 ± 0.06 and 0.755 ± 0.051, respectively.
